Legend:
Assay in all cases: log2 ratio of Biotin-Ahx-Ub-VS probe labelling (fragment/DMSO); higher = less target engagement (more negative = stronger competition), active = hit call of the paper (q ≤ 0.05, log2 ratio ≤ -1)
Conditions in all cases: compound concentration: 200 uM; treatment time: 3 h
USP34 = USP34 (UniProt Q70CQ2)
In short: (§1)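 Average log2 ratios of fragment over vehicle were obtained by unpaired t-test from global-median-normalised Spectronaut label-free quantities. Proteins with ≥2 unique peptides were included. HEK293T lysate (495 µg per sample) was treated in triplicate with fragment at 200 µM or vehicle for 3 h, then with Biotin-Ahx-Ub-VS at 0.5 µM final for 1 h, and labelled DUBs were NeutrAvidin-enriched and run by diaPASEF LC-MS/MS.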

USP36 = target: T1, USP36 (UniProt Q9P275)
T1 sequence (whole entry): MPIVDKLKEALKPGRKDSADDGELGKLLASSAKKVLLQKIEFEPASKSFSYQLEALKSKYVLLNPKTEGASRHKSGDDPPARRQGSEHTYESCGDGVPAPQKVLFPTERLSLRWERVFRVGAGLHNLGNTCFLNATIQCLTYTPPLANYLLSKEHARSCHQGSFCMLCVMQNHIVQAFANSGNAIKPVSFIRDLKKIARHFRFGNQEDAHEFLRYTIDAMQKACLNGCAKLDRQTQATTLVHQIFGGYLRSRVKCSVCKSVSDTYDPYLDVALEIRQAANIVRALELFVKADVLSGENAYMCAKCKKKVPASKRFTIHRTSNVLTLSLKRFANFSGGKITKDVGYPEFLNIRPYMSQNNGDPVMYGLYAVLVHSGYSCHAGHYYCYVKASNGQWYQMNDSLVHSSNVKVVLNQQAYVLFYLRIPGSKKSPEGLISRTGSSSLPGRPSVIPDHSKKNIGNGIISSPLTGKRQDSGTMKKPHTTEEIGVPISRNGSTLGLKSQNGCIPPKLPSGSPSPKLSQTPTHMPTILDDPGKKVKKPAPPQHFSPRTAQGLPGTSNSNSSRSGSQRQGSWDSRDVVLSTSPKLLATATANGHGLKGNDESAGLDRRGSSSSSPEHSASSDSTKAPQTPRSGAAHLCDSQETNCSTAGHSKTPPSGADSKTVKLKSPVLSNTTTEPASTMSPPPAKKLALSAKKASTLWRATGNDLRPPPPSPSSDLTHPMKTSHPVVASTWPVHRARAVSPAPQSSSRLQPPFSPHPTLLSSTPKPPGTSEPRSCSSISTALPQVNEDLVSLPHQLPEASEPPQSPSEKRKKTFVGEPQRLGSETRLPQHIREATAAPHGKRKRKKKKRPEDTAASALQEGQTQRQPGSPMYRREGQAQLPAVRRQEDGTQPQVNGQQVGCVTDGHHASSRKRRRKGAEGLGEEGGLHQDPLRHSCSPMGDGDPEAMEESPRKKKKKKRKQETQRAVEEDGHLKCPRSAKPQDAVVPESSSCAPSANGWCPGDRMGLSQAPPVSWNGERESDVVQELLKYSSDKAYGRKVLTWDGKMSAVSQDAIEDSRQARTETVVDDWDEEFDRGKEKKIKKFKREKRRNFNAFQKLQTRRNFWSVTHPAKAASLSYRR
In short: as §1

USP38 = target: T2, USP38 (UniProt Q8NB14)
T2 sequence (whole entry): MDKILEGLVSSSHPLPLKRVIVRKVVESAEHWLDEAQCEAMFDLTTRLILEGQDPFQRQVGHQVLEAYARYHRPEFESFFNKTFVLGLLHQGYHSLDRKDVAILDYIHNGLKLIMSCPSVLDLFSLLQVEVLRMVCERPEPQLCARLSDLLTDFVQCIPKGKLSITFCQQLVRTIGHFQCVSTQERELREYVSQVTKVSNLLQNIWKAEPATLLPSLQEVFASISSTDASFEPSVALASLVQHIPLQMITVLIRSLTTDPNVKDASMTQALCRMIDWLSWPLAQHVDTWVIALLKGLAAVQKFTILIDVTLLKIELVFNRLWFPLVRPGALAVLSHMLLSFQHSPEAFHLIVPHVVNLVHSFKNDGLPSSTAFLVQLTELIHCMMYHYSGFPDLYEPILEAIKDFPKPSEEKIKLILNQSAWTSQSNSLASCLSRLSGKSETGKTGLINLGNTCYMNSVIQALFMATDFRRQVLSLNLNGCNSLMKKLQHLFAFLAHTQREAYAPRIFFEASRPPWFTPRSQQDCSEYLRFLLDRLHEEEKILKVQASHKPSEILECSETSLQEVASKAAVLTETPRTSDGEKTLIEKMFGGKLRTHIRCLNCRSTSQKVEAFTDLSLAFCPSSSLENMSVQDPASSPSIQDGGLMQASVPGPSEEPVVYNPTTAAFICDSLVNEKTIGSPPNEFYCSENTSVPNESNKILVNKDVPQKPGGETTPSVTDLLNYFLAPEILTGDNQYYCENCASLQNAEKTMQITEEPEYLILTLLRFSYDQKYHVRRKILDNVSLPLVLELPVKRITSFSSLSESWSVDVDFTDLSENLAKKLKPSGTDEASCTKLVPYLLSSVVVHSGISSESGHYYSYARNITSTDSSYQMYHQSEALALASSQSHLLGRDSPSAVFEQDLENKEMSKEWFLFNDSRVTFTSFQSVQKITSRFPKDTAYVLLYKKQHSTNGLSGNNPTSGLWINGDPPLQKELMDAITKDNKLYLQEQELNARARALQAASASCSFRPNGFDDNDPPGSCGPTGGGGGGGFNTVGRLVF
In short: as §1

USP39 = target: T3, USP39 (UniProt Q53GS9)
T3 sequence (whole entry): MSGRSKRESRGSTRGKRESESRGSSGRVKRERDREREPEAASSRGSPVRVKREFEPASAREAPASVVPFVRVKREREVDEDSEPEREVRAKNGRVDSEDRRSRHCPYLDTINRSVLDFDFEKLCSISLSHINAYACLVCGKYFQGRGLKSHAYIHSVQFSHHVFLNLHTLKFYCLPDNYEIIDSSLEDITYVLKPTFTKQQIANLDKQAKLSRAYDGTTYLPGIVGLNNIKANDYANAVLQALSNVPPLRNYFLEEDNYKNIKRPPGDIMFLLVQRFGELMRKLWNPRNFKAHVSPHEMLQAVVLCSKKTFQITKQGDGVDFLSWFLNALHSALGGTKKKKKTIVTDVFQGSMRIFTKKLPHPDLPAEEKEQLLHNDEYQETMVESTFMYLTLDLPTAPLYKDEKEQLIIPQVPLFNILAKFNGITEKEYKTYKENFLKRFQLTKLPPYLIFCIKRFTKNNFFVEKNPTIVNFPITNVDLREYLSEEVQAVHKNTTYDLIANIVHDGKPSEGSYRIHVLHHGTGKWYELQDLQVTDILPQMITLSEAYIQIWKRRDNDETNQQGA
In short: as §1

USP4 = target: T4, USP4 (UniProt Q13107)
T4 sequence (whole entry): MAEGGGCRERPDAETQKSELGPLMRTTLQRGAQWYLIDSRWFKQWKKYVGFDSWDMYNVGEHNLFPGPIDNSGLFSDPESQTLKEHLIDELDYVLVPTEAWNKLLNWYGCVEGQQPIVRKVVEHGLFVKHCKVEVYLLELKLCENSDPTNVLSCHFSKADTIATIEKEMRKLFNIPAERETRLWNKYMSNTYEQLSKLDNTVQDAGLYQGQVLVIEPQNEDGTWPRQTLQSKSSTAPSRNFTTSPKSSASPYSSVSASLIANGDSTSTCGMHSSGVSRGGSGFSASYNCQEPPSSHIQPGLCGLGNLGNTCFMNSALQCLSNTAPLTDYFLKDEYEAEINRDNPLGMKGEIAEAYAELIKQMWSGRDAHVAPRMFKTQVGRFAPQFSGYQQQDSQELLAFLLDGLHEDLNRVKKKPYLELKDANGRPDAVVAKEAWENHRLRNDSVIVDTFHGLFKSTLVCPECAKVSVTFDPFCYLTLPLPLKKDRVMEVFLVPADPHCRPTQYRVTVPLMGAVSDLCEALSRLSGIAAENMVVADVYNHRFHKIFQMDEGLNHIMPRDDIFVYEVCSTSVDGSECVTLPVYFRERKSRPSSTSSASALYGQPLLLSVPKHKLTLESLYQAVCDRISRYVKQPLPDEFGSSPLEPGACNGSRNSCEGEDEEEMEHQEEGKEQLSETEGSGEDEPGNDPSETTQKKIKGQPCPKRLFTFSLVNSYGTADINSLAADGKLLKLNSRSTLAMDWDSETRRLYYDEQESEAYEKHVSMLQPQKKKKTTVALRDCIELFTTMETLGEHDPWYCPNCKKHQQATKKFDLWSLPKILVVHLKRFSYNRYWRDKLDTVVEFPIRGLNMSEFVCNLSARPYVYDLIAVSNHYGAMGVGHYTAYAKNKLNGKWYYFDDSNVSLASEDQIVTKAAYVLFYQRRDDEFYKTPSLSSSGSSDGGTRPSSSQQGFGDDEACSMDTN
In short: as §1

Measured: log2 ratio of Biotin-Ahx-Ub-VS probe labelling

Chain of USP34 (Q70CQ2 whole entry, the tested form may be a part): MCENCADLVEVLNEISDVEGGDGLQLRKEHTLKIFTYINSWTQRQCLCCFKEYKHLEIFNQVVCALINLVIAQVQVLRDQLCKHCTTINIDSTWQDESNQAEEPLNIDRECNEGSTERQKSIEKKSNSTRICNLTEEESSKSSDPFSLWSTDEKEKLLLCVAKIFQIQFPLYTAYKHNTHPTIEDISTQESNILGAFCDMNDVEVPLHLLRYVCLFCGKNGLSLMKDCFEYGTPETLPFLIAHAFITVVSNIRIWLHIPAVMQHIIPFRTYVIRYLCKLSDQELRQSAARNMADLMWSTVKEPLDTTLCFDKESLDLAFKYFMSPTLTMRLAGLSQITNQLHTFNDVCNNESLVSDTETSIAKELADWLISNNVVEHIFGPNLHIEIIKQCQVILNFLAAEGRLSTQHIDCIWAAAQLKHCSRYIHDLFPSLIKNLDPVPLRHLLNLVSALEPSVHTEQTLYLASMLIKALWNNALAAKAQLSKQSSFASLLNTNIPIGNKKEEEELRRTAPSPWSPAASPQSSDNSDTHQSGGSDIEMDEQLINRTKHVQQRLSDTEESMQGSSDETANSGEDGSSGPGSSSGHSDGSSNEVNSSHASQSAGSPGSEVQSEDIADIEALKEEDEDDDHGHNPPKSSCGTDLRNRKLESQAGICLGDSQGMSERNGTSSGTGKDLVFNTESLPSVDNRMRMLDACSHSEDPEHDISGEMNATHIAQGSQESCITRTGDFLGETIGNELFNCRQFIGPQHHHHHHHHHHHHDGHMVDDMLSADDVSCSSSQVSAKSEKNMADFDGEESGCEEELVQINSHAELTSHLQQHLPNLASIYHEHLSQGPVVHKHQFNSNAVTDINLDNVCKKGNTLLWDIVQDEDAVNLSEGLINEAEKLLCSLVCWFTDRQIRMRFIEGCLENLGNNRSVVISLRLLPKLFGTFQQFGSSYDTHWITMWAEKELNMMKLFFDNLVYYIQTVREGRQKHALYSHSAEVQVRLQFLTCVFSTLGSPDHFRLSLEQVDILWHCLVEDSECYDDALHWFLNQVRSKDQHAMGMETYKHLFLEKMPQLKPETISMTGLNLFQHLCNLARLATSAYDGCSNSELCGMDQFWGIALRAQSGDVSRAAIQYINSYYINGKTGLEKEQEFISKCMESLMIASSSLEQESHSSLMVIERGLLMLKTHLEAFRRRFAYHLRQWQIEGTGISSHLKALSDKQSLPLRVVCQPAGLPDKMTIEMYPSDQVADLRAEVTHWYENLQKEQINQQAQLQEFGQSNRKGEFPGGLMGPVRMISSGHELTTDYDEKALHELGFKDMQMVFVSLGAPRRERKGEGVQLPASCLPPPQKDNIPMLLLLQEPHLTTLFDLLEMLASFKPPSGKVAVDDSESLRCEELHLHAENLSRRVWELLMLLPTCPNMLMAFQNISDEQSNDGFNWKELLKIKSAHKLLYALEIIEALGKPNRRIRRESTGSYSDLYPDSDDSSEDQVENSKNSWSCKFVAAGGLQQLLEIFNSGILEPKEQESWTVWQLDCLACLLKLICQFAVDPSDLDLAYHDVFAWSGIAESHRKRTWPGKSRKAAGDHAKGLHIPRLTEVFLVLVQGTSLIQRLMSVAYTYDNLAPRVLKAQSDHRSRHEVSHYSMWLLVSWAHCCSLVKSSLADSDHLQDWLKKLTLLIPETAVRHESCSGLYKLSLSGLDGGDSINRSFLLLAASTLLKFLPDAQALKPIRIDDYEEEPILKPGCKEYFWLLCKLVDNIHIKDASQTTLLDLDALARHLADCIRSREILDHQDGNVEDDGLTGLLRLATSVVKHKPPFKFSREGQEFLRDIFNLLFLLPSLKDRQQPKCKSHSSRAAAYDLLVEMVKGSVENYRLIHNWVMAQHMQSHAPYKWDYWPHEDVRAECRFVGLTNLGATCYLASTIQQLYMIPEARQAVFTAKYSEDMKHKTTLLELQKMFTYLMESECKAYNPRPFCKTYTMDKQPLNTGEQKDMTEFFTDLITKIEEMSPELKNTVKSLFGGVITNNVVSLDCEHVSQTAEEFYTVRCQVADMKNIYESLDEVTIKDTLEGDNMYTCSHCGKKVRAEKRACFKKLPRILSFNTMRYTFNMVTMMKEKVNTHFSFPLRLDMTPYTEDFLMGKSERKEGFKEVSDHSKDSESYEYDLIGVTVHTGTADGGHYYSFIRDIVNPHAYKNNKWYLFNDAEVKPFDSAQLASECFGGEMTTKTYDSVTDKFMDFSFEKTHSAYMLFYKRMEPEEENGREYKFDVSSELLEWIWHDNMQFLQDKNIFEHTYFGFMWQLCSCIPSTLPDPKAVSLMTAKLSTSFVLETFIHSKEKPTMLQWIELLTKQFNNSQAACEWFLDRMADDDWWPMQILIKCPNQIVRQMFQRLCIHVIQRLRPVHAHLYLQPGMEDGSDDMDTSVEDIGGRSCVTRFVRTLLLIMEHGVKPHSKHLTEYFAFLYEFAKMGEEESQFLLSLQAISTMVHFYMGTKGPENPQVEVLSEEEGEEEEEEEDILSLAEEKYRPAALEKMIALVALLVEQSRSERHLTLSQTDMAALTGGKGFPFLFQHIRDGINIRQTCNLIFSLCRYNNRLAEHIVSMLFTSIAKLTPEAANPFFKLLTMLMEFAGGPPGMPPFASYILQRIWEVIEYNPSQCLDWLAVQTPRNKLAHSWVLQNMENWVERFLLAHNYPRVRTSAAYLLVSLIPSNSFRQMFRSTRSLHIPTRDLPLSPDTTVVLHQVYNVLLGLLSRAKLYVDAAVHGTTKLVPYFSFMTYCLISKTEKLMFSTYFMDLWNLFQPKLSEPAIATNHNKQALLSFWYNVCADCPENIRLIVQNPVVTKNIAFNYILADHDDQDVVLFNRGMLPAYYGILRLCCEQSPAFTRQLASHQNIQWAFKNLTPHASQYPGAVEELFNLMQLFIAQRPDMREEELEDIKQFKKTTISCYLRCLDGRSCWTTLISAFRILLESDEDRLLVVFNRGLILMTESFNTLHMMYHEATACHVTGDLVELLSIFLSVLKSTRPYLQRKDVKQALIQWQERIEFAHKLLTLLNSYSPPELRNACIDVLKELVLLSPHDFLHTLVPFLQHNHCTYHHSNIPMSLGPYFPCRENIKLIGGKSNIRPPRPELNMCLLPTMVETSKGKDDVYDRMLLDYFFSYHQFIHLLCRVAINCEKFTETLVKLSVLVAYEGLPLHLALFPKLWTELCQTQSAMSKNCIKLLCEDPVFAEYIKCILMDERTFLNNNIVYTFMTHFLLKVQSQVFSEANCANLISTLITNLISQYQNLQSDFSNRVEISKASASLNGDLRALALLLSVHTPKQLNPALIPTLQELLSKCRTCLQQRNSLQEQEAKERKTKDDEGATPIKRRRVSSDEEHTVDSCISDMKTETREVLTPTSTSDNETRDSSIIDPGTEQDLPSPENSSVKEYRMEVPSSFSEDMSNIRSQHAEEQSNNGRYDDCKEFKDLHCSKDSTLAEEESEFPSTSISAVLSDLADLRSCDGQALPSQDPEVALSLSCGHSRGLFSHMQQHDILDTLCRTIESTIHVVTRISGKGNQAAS

Cn1cc(CN(Cc2ccc(Cl)cc2)C(=O)CCl)cn1
inactive: USP34 -0.228 | USP36 0.253 | USP38 -0.245 | USP39 -0.193 | USP4 -0.316

— the supplement of paper PMC11732987, “Enantioselective OTUD7B fragment discovery through chemoproteomics screening and high-throughput optimisation” (Communications Chemistry, 2025)
